The results in this text go back to PubChem BioAssay (NCI).

This is part of a sample that, as a whole, favours compounds with a hit. Of some 83,000 tested, about 20% had one in any assay.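 Treatment: one concentration, 48 hours, 96-well format. Scoring: percent growth, with anything below 10 considered active.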 A number with no mark means an inactive call. Calls of active or inactive are those of the source.

Among the test systems are NCI-H23 lung; NCI-H226 lung; NCI-H322M lung; HOP-62 NSCLC; NCI-H460 lung; HOP-92 NSCLC; NCI-H522 lung; A549/ATCC NSCLC; 786-0 renal; COLO 205 colon; DU-145 prostate; K-562 leukemia; MDA-MB-231 breast; RXF 393 renal; SF-268 CNS; SF-295 CNS; SF-539 CNS; UACC-257 melanoma; MALME-3M melanoma.
Assay in all cases: NCI-60 one-dose screen, 48 h (100 = growth as untreated, 0 = no growth, -100 = all killed)
What all share (conditions): 10 µM unless noted

`Cc1nc(Nc2ccc(NC(=S)Nc3ccccc3)cc2)nc2nc(SCc3ccccc3)[nH]c(=O)c12`: the growth in the experiment on NCI-H23 lung is 101%; with NCI-H226 lung, 82.6%; with NCI-H322M lung, 173%; with HOP-62 NSCLC it was 95.2%; in the experiment with NCI-H460 lung, 107%; with HOP-92 NSCLC it was 82.4%. The growth in the experiment with NCI-H522 lung is 40.5%; with A549/ATCC NSCLC, 57.9%; in the experiment on 786-0 renal, 99.1%; in the experiment with COLO 205 colon, 126%; in the experiment on DU-145 prostate, 104%; in the experiment on K-562 leukemia, 72.1%. Moreover, the growth was 76.9% in the experiment on MDA-MB-231 breast; -24% (active) with RXF 393 renal; 98.4% in the experiment with SF-268 CNS; 169% with SF-295 CNS; 63.3% in the experiment on SF-539 CNS; 74.8% with UACC-257 melanoma.
For the compound `CC(=O)NCC(=O)Nc1ccc(-c2nnc3ccccn23)nc1.CC(=O)NCC(=O)Nc1ccc(-c2nnc3ccccn23)nc1.[Pt+2]`, the growth is 99.4% in the experiment on NCI-H23 lung; 110% in the experiment on NCI-H226 lung; 112% with NCI-H322M lung; 101% with HOP-62 NSCLC; 99.6% in the experiment on NCI-H460 lung; 119% in the experiment with HOP-92 NSCLC. In addition, the growth is 83.6% with NCI-H522 lung; 85% with A549/ATCC NSCLC; 107% in the experiment on 786-0 renal; 111% in the experiment with COLO 205 colon; 109% with DU-145 prostate; 105% in the experiment with MALME-3M melanoma. Further, the growth was 104% with MDA-MB-231 breast; 117% with RXF 393 renal; 109% in the experiment with SF-268 CNS; 117% in the experiment with SF-295 CNS; 110% in the experiment on SF-539 CNS; 78.7% with UACC-257 melanoma.
With `COc1cc(NC(=O)c2cc(O)c(CC=C(C)C)c(O)c2)cc2c1O[C@]1(C)CC[C@@H](O)C(C)(C)[C@H]1C2`, the growth is 39% with NCI-H23 lung; 79.4% in the experiment on NCI-H226 lung; 67.9% in the experiment with NCI-H322M lung; 31.4% with HOP-62 NSCLC; 27.2% in the experiment on NCI-H460 lung; -0.592% (active) in the experiment with HOP-92 NSCLC. For the same compound, the growth is 8.19% (active) in the experiment with NCI-H522 lung; 40.3% with A549/ATCC NSCLC; 1.24% (active) with 786-0 renal; -28.8% (active) with COLO 205 colon; 42.8% with DU-145 prostate; 43.9% with MALME-3M melanoma. Also, the growth with MDA-MB-231 breast was 32.8%; in the experiment on RXF 393 renal it was -23.6% (active); in the experiment with SF-268 CNS it was 42%; with SF-295 CNS it was -49.6% (active); in the experiment on SF-539 CNS it was -34.6% (active); in the experiment with UACC-257 melanoma, 36.3%.
Turning to `Nc1c(-c2nc3ccccc3c(=O)[nH]2)nnn1-c1ccc(Cl)cc1`, the growth in the experiment on NCI-H23 lung was 78.9%; with NCI-H226 lung it was 102%; with NCI-H322M lung it was 78.3%; with HOP-62 NSCLC it was 57.2%; in the experiment on NCI-H460 lung, 56.2%; with HOP-92 NSCLC it was 101%. Also, the growth in the experiment with NCI-H522 lung is 52.5%; in the experiment with A549/ATCC NSCLC, 40.6%; with 786-0 renal, 82.2%; in the experiment on COLO 205 colon it was 98.6%; with DU-145 prostate, 77.3%; in the experiment on MALME-3M melanoma, 83.3%. For the same compound, the growth in the experiment on MDA-MB-231 breast is 85%; in the experiment with RXF 393 renal, 81.9%; in the experiment on SF-268 CNS, 66.8%; in the experiment with SF-295 CNS, 73.6%; with SF-539 CNS, 50.5%; in the experiment on UACC-257 melanoma it was 84.8%.
Take `CCOC(=O)c1nnn(C(Cc2ccccc2Cl)C(=O)OCC)c1C` (stereo not drawn): the growth in the experiment on NCI-H23 lung was 105%; in the experiment with NCI-H226 lung, 103%; in the experiment on NCI-H322M lung it was 108%; in the experiment with HOP-62 NSCLC it was 93.4%; in the experiment with NCI-H460 lung, 101%; with HOP-92 NSCLC, 93.5%. The growth was 68.9% in the experiment with NCI-H522 lung; 82.6% in the experiment with A549/ATCC NSCLC; 102% with 786-0 renal; 105% in the experiment with COLO 205 colon; 109% with DU-145 prostate; 117% in the experiment with MALME-3M melanoma. For the same compound, the growth was 104% in the experiment on MDA-MB-231 breast; 109% in the experiment on RXF 393 renal; 111% in the experiment on SF-268 CNS; 111% with SF-295 CNS; 107% with SF-539 CNS; 83.6% in the experiment with UACC-257 melanoma.
`CCOC(=O)c1nnn(-c2ccccc2)c1C1=CN(C)CCC1`: the growth in the experiment with NCI-H23 lung is 92.8%; in the experiment on NCI-H226 lung, 102%; in the experiment on NCI-H322M lung, 95.8%; in the experiment with HOP-62 NSCLC, 99.6%; in the experiment with NCI-H460 lung, 104%; with HOP-92 NSCLC, 108%. Moreover, the growth is 86.7% in the experiment on NCI-H522 lung; 99.6% with A549/ATCC NSCLC; 97.3% in the experiment with 786-0 renal; 113% with COLO 205 colon; 103% in the experiment with DU-145 prostate; 104% with MALME-3M melanoma. The growth with MDA-MB-231 breast was 112%; in the experiment on RXF 393 renal, 120%; with SF-268 CNS, 92.4%; in the experiment on SF-295 CNS, 98.2%; in the experiment with SF-539 CNS, 95.2%; in the experiment with UACC-257 melanoma, 99.4%.
As for `CN1CCN(C2=C(Cl)C(=O)c3ccccc3C2=O)CC1`, the growth is 55.5% in the experiment with NCI-H23 lung; 94.2% with NCI-H226 lung; 97.4% in the experiment on NCI-H322M lung; 94.9% in the experiment on HOP-62 NSCLC; 92.3% in the experiment on NCI-H460 lung; 102% with HOP-92 NSCLC. Also, the growth was 25.1% in the experiment with NCI-H522 lung; 81.4% in the experiment with A549/ATCC NSCLC; 84.7% in the experiment with 786-0 renal; 81.4% in the experiment with COLO 205 colon; 23.1% with K-562 leukemia; 4.5% (active) in the experiment on MALME-3M melanoma. Besides, the growth in the experiment on MDA-MB-231 breast was 41.6%; with RXF 393 renal it was 101%; in the experiment on SF-295 CNS it was 84.1%; in the experiment on SF-539 CNS, 105%; with UACC-257 melanoma, 56.5%.
Regarding `C[C@@H]1CC[C@@H]2[C@@H]1[C@H](OC(=O)/C=C/c1ccccc1)[C@]1(C3CCCCC3)C[C@@H](NC(=O)CO)[C@@]2(C)O1`, the growth with NCI-H23 lung is 95.8%; in the experiment on NCI-H226 lung, 102%; in the experiment with NCI-H322M lung, 92.9%; in the experiment with HOP-62 NSCLC it was 112%; in the experiment on NCI-H460 lung it was 94.5%; in the experiment with HOP-92 NSCLC it was 94.4%. The growth was 71.9% in the experiment with NCI-H522 lung; 101% in the experiment on A549/ATCC NSCLC; 96.4% with 786-0 renal; 109% in the experiment on COLO 205 colon; 107% in the experiment with DU-145 prostate; 99.2% in the experiment with MALME-3M melanoma. The growth in the experiment with MDA-MB-231 breast is 102%; with RXF 393 renal, 53.2%; with SF-268 CNS, 97.4%; with SF-295 CNS it was 112%; with SF-539 CNS it was 100%; in the experiment on UACC-257 melanoma it was 110%.
